EP2 modulator: modulators of human EP2 prostaglandin E2 receptor. P43116. EP2-expressing cells, cAMP HTRF FRET, PGE2 co-stimulation. induction, % at 25 µM. actives 0.83% (n = 260,000);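 active = compounds whose cAMP rise, as percent of the full-agonist control response, exceeds 60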;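 note: rat C6 glioma line stably carrying human EP2 under a CMV promoter; the protocol text gives 20 µM as final concentration; 100% = response of wells given 1 µM PGE2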
EP2 antag: inhibitors of human EP2 prostaglandin E2 receptor | AID 1422 | actives 0.52% (n = 260,000) | C6 glioma cells expressing human EP2, cAMP TR-FRET; cells stimulated with saturating PGE2 | inhibition, % at 25 µM | P43116;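 active = percent inhibition above 40 after rounding to a whole number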;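 note: rat C6 glioma host cells with rolipram phosphodiesterase inhibitor present; the protocol text gives 20 µM as final concentration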
Pf gamet viab: inhibitors of late stage P. falciparum gametocyte viability. P. falciparum stage V gametocytes, ATP luminescence, 24 h. inhibition, % at 10.9 µM. actives 0.065% (n = 150,000);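 active = inhibition above the mean plus 3 SD of compounds within the control limits, set per campaign, cut at about 38% in these data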;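 note: 0% = DMSO wells and 100% = medium only without gametocytes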
Furin inh: inhibitors of human furin | P09958 | purified furin, fluorogenic substrate cleavage | inhibition, % at 20 µM or 30 µM | actives 0.061% (n = 220,000) | AID 463115; in the data active = inhibition above about 25%
Target sequence (P09958 108-714 limits assumed): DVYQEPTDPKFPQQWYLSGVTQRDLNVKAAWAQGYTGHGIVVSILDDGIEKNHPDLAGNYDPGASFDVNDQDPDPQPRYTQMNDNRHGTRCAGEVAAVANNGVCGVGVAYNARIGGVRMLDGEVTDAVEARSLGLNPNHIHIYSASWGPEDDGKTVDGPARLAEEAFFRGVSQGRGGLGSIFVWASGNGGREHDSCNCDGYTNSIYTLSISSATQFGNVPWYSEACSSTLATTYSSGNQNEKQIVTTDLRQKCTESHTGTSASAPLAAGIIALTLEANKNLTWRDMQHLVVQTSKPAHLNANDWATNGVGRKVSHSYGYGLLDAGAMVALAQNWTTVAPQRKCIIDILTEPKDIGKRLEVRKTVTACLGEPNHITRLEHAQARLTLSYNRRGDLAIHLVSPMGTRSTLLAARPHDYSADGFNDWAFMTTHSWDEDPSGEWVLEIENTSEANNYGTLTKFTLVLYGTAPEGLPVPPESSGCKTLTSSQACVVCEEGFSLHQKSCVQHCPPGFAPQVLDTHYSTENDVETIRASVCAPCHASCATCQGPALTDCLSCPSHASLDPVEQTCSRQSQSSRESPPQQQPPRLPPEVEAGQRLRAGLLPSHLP
HSV augment: HSV replication enhancement. maximum fold increase. HSV replication augmentation in cells, fold increase. actives 0.005% (n = 220,000); in the data active = maximum fold increase above about 1.5; tested in PC3 cells
Starred values were filed as active, the others as inactive; i = inactive; x = no result shown. Most compounds without a hit are left out; they make up all but 1.4% or so of the library.

SMILES	EP2 modulator	EP2 antag	Pf gamet viab	Furin inh	HSV augment
COc1c(C)cc(Br)cc1C(=O)Nc1ccc(Cc2ccncc2)cc1	64*	11	6	-20	i
Cc1ccccc1NC(=O)/C(=C/c1ccco1)c1ccccc1	38	9	19	-10	i
O=C(O)c1cc(-c2ccc(-c3ccccc3)cc2)nc2cc3ccccc3cc12	-52	46*	x	x	x
CCOC(=O)CSc1nc2ccc(C)cc2cc1CC	62*	12	x	x	x
Cc1ccc(-c2cc3ccccc3nc2N2CCCC2)cc1	62*	11	x	-26	i
COc1ccc(/C=N/NC(=O)c2cccc3ccccc23)c(OC)c1OC	x	x	-15	x	x
[Cu].c1ccc2c(c1)-c1nc-2nc2[n-]c(nc3nc(nc4[n-]c(n1)c1ccccc41)-c1ccccc1-3)c1ccccc21	1	54*	x	x	x
Oc1ccc(-c2csc(-c3ccccc3)n2)c(O)c1	-142	48*	x	x	x
O=C(NC1CCCc2c1cnn2-c1ccc(F)cc1F)c1ccccn1 (centres undefined)	-29	45*	-6	-19	i
COC(=O)CCN(C(C)=O)c1ccc(N)cc1	12	10	19	-25	i
Cc1ccc(S(=O)(=O)/N=C(\Nc2cccc(C)c2)Nc2nc(C)cc(C)n2)cc1	17	2	x	-8	i
CC(C)(C)NCC(O)c1cc(O)cc(O)c1 (centres undefined)	47	17	x	-3	i
Cc1ccc(C(=O)CSc2nc(C(C)C)nc3ccccc23)cc1	34	6	-11	-21	i
CC(=O)Nc1cccc(Cn2cccn2)c1	14	9	x	5	i
CCOc1cc(N2CCOCC2)c(OCC)cc1NC(=O)c1ccc(OC)cc1	13	5	1	-9	i
O=C(CN1CCC(NC(=O)C2CCCCC2)CC1)Nc1cccc(F)c1	-13	9	x	x	x
CC[C@H](C)C(=O)O[C@H]1CCC=C2C=C[C@H](C)[C@H](CC[C@@H]3C[C@@H](O)CC(=O)O3)[C@H]21	34	6	x	-29	i
CCC(C)C(NC)C(=O)O (centres undefined)	2	11	x	x	x
Brc1cccc(Cn2c(-c3cncs3)nc3ccccc32)c1	61*	10	-17	-24	i
CN(C)c1ccc(C(=C2C=CC(=[N+](C)C)C=C2)c2ccccc2)cc1	11	81*	x	x	x
CCC(C)n1nnc2c(=O)oc3ccccc3c21 (centres undefined)	-17	9	x	-19	i
NS(=O)(=O)c1cc2c(cc1Cl)N[C@H](Cc1ccccc1)NS2(=O)=O	15	53*	x	x	x
CC(C)(Sc1cc(C(C)(C)C)c(O)c(C(C)(C)C)c1)Sc1cc(C(C)(C)C)c(O)c(C(C)(C)C)c1	-5	12	x	-18	i
CC(C)CC(=O)/C(=C\c1ccc(Cl)cc1Cl)n1cncn1	-54	52*	x	-20	i
CC(C)Sc1nc2c(c(=O)n(C)c(=O)n2C)n1Cc1ccccc1Cl	62*	4	x	x	x
SMILES	EP2 modulator	EP2 antag	Pf gamet viab	Furin inh	HSV augment
CCC(C)C(=O)N1CCCC(c2nc(-c3cccs3)no2)C1 (centres undefined)	-10	19	x	-11	i
O=C(COc1ncnc2ccccc12)NC1CCS(=O)(=O)C1 (centres undefined)	13	12	-3	-17	i
Cc1c(Cl)cc(C(C)(C)C)c(O)c1Cc1c(C)c(Cl)cc(C(C)(C)C)c1O	5	47*	x	x	x
Cc1ccc(CN2C(=O)C(C)Oc3ccc(C)cc32)cc1 (centres undefined)	83*	9	x	x	x
CCc1ccc(NC(=O)c2cc(C)on2)cc1	6	-1	x	-21	i
Cc1[nH]c2ccccc2c1-c1cc(-c2cc(-c3c(C)[nH]c4ccccc34)on2)no1	-23	47*	x	x	x
O=C(NC1CCCC1)C(c1ccccc1F)N(Cc1ccco1)C(=O)Cc1cccs1 (centres undefined)	5	9	x	x	x
CC1CCN(c2nnc(N3CCC(C)CC3)c3ccccc23)CC1	8	3	x	-14	x
COC(=O)COc1ccc(S(=O)(=O)NCC2CCCO2)cc1Cl (centres undefined)	3	9	x	31*	i
Cc1cccc2c(N)c3c(nc12)CCCC3 (tested in a mixture with another compound)	-3	9	43*	-15	i
O=C(Cc1ncc(C(F)(F)F)cc1Cl)N1CCN(c2ccccn2)CC1	21	4	3	-5	i
CSc1ccc2c(c1)N(CCC1CCCCN1C)c1ccccc1S2 (centres undefined)	-19	13	x	-13	i
CCCSC1=N/C(=C/c2ccsc2)C(=O)N1c1ccccc1	63*	9	x	-19	i
COc1cnc(-c2ccccc2)nc1Sc1ccccc1	41	3	x	-30	i
COC(=O)c1cc(NC(=O)c2ccc(-c3ccccc3)cc2)ccc1Cl	-28	8	41*	-19	i
NC(CO)C(O)c1ccc([N+](=O)[O-])cc1 (centres undefined)	13	16	x	-23	i
c1ccc(-n2c3ccccc3c3ccccc32)cc1	64*	13	17	-22	i
COc1ccc2cc1Oc1ccc(cc1)C[C@H]1c3cc(c(OC)cc3CCN1C)Oc1c(OC)c(OC)cc3c1[C@@H](C2)N(C)CC3	-12	59*	2	x	x
CNC[C@@H](O)c1ccc(O)c(O)c1	82*	10	x	x	x
Cc1cccnc1CN1CCN(C(=O)c2cc(COc3ccc4ncccc4c3)on2)CC1	-26	4	2	-30	i
CC[n+]1c(/C=C2\Sc3cc(C)ccc3N2C)ccc2ccccc21	-44	45*	x	x	x
CCc1nc(SCC(=O)c2ccc3c(c2)OCCO3)c2ccccc2n1	-50	14	x	-23	i
CCOC(=O)c1c(NC(=O)CSc2nnc(C)s2)sc2c1CCCCC2	43	6	x	-15	i
Cc1ccc(C(=N)c2ccccc2Cc2cccc3ccccc23)c2ccccc12	39	40*	x	x	x
CC1=C(C#N)CCC(=O)N1Cc1c(F)cccc1Cl	23	5	-12	-21	i
SMILES	EP2 modulator	EP2 antag	Pf gamet viab	Furin inh	HSV augment
O=C(NNS(=O)(=O)c1ccc(Cl)cc1Cl)c1cc2ncc(C(F)(F)F)cc2s1	-26	17	-13	-15	i
O=C(NCCN1C(=O)S/C(=C/c2ccccc2)C1=O)C1CCCN1C(=O)c1cccs1 (centres undefined)	-2	11	4	-10	i
C[C@]1(c2ccccc2)O[C@@H]2C[C@H]3[C@@H]4CCC5=CC(=O)C=C[C@@]5(C)[C@@]4(F)[C@H](O)C[C@]3(C)[C@]2(C(=O)CO)O1	2	51*	x	x	x
COc1ccc2oc(=O)c(-c3csc(Nc4cccc(O)c4)n3)cc2c1	-48	32	-18	4	i
O=C(Nc1cc([N+](=O)[O-])ccc1F)C1CC1	13	6	-16	-18	i
O=C(COc1ccc(Cl)cc1Cl)NC(=O)N1CCOCC1	-5	0	10	36*	i
CC/C(=N/NC(=O)c1ccc(Br)o1)c1ccc(Cl)cc1	45	11	x	-25	x
COc1cc2[nH]c(=O)n(CCCC(=O)NCCc3ccccc3)c(=O)c2cc1OC	-1	x	x	-23	x
O=c1c2nccnc2[nH]c(=S)n1Cc1ccccc1Cl	8	13	5	-25	i

Source: PubChem BioAssay (several laboratories)
